Laboratory results reported in PubChem BioAssay (NCATS).
Values joined by “and” are separate entries in the source; they are usually repeats but may differ in a detail not shown here. Equal values may be shown once. Inconclusive results are not listed. Where a call stands in place of a potency, no number is given. Some structures have more than one record in an assay (separate samples or runs), and their calls can disagree. Active and inactive are the calls of the source. The call rests on the fitted dose curve; in most records, active means well fitted curve in the direction sought with a large enough effect; inconclusive means small, poorly fitted or top-dose-only effect, or another doubt; inactive means no such curve, though single readings can be large; an effect the other way counts as inactive or inconclusive.

Tests used:
[1] = Viability qHTS for spleen associated tyrosine kinase inhibitor (SYKi) drug resistant MV4-11 cells (AID 1963824); further: nearly all actives have a fitted effect of over 35% in size
Outline: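 SYK inhibitor-resistant MV4-11 AML cells, 500 per well, added to predispensed compounds and incubated 72 hr at 37 C, 5% CO2. Viability measured by CellTiter-Glo luminescence after 10 min at room temperature.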

[2] = Quantitative highthroughput screen to assess conditional lethalithy of NOMO1 cells grown in RPMI1640 with untreated serum (RPMI+s) (AID 1963876); further: nearly all actives have a fitted effect of over 35% in size
Outline: (§1)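 Each medium arm—HPLM with 10% dialyzed FBS, or RPMI1640 with 5 mM glucose and 10% untreated or dialyzed FBS—was screened against an 11-point, 3-fold compound titration for 48 h at 37 °C, with CellTiter-Glo luminescence as endpoint.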

[3] = Quantitative highthroughput screen to assess conditional lethalithy of NOMO1 cells grown in RPMI1640 with dialyzed fetal bovine serum (RPMI+ds) (AID 1963877); further: nearly all actives have a fitted effect of over 30% in size; on Viability: series mostly up to about 46 µM
Outline: as §1

[4] = Quantitative highthroughput screen to assess conditional lethalithy of NOMO1 cells grown in Human Plasma-Like Medium with dialyzed fetal bovine serum (HPLM+ds) (AID 1963878); further: nearly all actives have a fitted effect of over 35% in size
Outline: as §1

[5] = Quantitative highthroughput screen to assess conditional lethalithy of P12 Ichikawa cells grown in RPMI1640 with dialyzed fetal bovine serum (RPMI+ds) (AID 1963880); details: Potency: P12-Ichikawa viability; further: nearly all actives have a fitted effect of over 35% in size
Outline: as §1

[6] = Quantitative highthroughput screen to assess conditional lethalithy of P12 Ichikawa cells grown in RPMI1640 with untreated serum (RPMI+s) (AID 1963881); details: Potency: viability; further: nearly all actives have a fitted effect of over 35% in size; on Viability: series mostly up to about 46 µM
Outline: as §1

[7] = Quantitative highthroughput screen to assess conditional lethalithy of SEM cells grown in Human Plasma-Like Medium with dialyzed fetal bovine serum (HPLM+ds) (AID 1963882); further: nearly all actives have a fitted effect of over 35% in size; on Viability: series mostly up to about 46 µM
Outline: as §1

[8] = Quantitative highthroughput screen to assess conditional lethalithy of SEM cells grown in RPMI1640 with unreated serum (RPMI+s) (AID 1963883); further: nearly all actives have a fitted effect of over 35% in size
Outline: as §1

[9] = Quantitative highthroughput screen to assess conditional lethalithy of SEM cells grown in RPMI1640 with dialyzed fetal bovine serum (RPMI+ds) (AID 1963884); further: nearly all actives have a fitted effect of over 35% in size; on Viability: series mostly up to about 46 µM
Outline: as §1

[10] = Cellular viability qHTS for adrenocortical cancer (ACC) cell line SW-13 (AID 1963989); details: SW-13 ACC cells viability, CellTiter-Glo, 48 h; activity (max response): stronger effect = lower value; further: nearly all actives have a fitted effect of over 65% in size;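 on activity (max response): cells grown in serum-free medium with ITS supplement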
Outline: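 Luminescent ATP read-out (CellTiter-Glo, 20 min at room temperature) measured metabolically competent SW-13 cells after 48 h compound treatment. Final concentrations spanned up to 46 uM; bortezomib served as positive control.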

[11] = Cellular viability qHTS for adrenocortical cancer (ACC) cell line NCI-H295R (AID 1963990); further: nearly all actives have a fitted effect of over 60% in size
Outline: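 IC50 and maximal efficacy derive from four-parameter logistic modelling of titration curves, with reads scaled between DMSO-only wells (0%) and doxorubicin hydrochloride (100% inhibition). Compounds spanned up to 46 uM over 48 h.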

[12] = Quantitative highthroughput screen to assess conditional lethalithy of P12 Ichikawa cells grown in Human Plasma-Like Medium with dialyzed fetal bovine serum (HPLM+ds) (AID 1963879); details: Potency: viability; further: nearly all actives have a fitted effect of over 35% in size; on Viability: series mostly up to about 46 µM
Outline: as §1
Potency means the concentration at half of the fitted maximal effect.

Structure (SMILES)	Potency [1]	Potency [2]	Potency [3]	Potency [4]	Potency [5]	Potency [6]	Potency [7]	Potency [8]	Potency [9]	activity (max response) [10]	Potency [11]	Potency [12]	Potency [10]
Cc1noc(NS(=O)(=O)c2ccc(N)cc2)c1C	inactive	inactive	inactive	inactive	inactive	inactive	inactive	inactive	inactive	-8.37% (inactive)			
CC1(C)Cc2c(-c3ccccc3)c(-c3ccc(Cl)cc3)c(CC(=O)O)n2C1	9.2 µM (active)	inactive	inactive	inactive	inactive	inactive	inactive	inactive					
Cc1c(NC(=O)c2ccc(C(C)(C)C)cc2)cccc1-c1cn(C)c(=O)c(Nc2ccc(C(=O)N3CCOCC3)cc2)n1	11.4 µM (active) and 16.6 µM (active)	inactive	inactive	inactive	inactive	inactive	inactive	inactive	inactive	-3.65% (inactive)	inactive		
O=C(Nc1ccc(Oc2ccnc3[nH]ccc23)c(F)c1)c1cccn(-c2ccc(F)cc2)c1=O	0.0146 µM (active)	inactive	inactive	inactive	inactive	inactive					inactive	inactive	
S=c1nc[nH]c2nc[nH]c12	2.37 µM (active) and 833 nM (active)	inactive	1.48 µM (active)	5.9 µM (active)	0.743 µM (active)						2.06 µM (active) and 4.47 µM (active)		8.2 µM (active) and 15.8 µM (active)
CNC(=O)c1ccc(C)c(-n2c(C)cc(OCc3ccc(F)cc3F)c(Br)c2=O)c1	8.2 µM (active)	inactive	inactive	inactive	inactive		inactive				inactive	inactive	
N#CC1(c2ccc(NC(=O)c3cccnc3NCc3ccncc3)cc2)CCCC1	5.17 µM (active)	inactive	inactive	inactive	inactive	inactive		inactive	1.66 µM (active)	-5.11% (inactive)	inactive		
COc1ccc(CC2SC(=O)NC2=O)cc1C(=O)NCc1ccc(C(F)(F)F)cc1 (stereo not given)	18.6 µM (active)	inactive	inactive	inactive	inactive	inactive				-17.2% (inactive)		inactive	
CCc1ccc(CCOc2ccc(CC3SC(=O)NC3=O)cc2)nc1 (stereo not given)	inactive	inactive	inactive	inactive	inactive	inactive	inactive		inactive	0.771% (inactive) and -12.6% (inactive)	inactive	inactive	
NC(=O)c1ccc(N(C(N)=O)c2c(F)cccc2F)nc1-c1ccc(F)cc1F	10.3 µM (active) and inactive	inactive	inactive	inactive	inactive	inactive				-4.37% (inactive)	inactive	inactive	
COc1cc(OC)c(NC(=O)Nc2cc(C)on2)cc1Cl	6.61 µM (active)	inactive	inactive	inactive	inactive	inactive		inactive	inactive	-19.6% (inactive)	inactive		
N[C@H](CSC(c1ccccc1)(c1ccccc1)c1ccccc1)C(=O)O	14.8 µM (active)	inactive	inactive	inactive	inactive		16.6 µM (active)		13.2 µM (active)	-17.5% (inactive)	inactive	inactive	
Nc1ccn([C@@H]2C(F)=C(CO)[C@@H](O)[C@H]2O)c(=O)n1	1.03 µM (active)	5.24 µM (active)	2.95 µM (active)	2.63 µM (active)	6.6 µM (active)				1.48 µM (active)			1.66 µM (active)	
CN(C)c1ccc2nc3ccc(=[N+](C)C)cc-3sc2c1	372 nM (active) and 841 nM (active)	8.33 µM (active)	6.62 µM (active)	8.33 µM (active)	7.43 µM (active)	5.9 µM (active)	9.35 µM (active)				8.91 µM (active) and 8.2 µM (active)	5.26 µM (active)	7.08 µM (active) and 4.11 µM (active)
Cc1cc(Nc2ncc3c(n2)N(C)C(=O)N(c2cc(NC(=O)c4cccc(C(F)(F)F)c4)ccc2C)C3)n(C)n1	0.0295 µM (active)	1.66 µM (active)	1.18 µM (active)	1.18 µM (active)		5.9 µM (active)	0.469 µM (active)	0.372 µM (active)	0.372 µM (active)		1.26 µM (active)		0.355 µM (active)
Nc1ccn([C@@H]2O[C@H](CO)[C@@H](O)C2O)c(=O)n1 (stereo not given in full)	1.86 µM (active)	inactive	inactive	1.18 µM (active)	inactive	inactive					inactive	inactive	
Cc1c(C)n(Cc2ccc(-c3ccccc3C(=O)O)cc2)c2ccc(C(=O)N[C@@H](C)c3ccc([N+](=O)[O-])cc3)cc12	20.9 µM (active)	9.35 µM (active)	9.35 µM (active)		10.5 µM (active)		inactive	inactive	inactive				
CCCCC(F)(F)[C@@]1(O)CC[C@H]2[C@H](CC(=O)[C@@H]2CCCCCCC(=O)O)O1	0.0295 µM (active)	inactive	inactive		inactive		inactive		inactive	8.13% (inactive)	inactive	inactive	
c1cc(N[C@@H]2CCNC2)nc(-c2cnc3ccc(-c4cn[nH]c4)cn23)c1	0.0066 µM (active)	inactive	5.9 µM (active)								inactive		3.98 µM (active)

Structure (SMILES)	Potency [1]	Potency [2]	Potency [3]	Potency [4]	Potency [5]	Potency [6]	Potency [7]	Potency [8]	Potency [9]	activity (max response) [10]	Potency [11]	Potency [12]	Potency [10]
CC1(C)O[C@@H]2C[C@H]3[C@@H]4CCC5=CC(=O)C=C[C@]5(C)[C@@H]4[C@@H](O)C[C@]3(C)[C@]2(C(=O)CO)O1	inactive	inactive	inactive	inactive						-5.21% (inactive)	inactive		
CCNC(=O)c1cc2c(-c3cc(OCCN4CCCC4)c(Cl)cc3Cl)nc(N)nc2s1	0.162 µM (active)	3.72 µM (active)	4.69 µM (active)	4.18 µM (active)			2.96 µM (active)		2.35 µM (active)		2.54 µM (active)		1.6 µM (active)
CC(C)n1cnc2c(NCCCCCCNC(=O)OC(C)(C)C)nc(NCCO)nc21	14.8 µM (active)	inactive	inactive	inactive			inactive				inactive		
Cc1nc2ccc(C(=O)N3CCC4(CC3)CC(=O)c3c(cnn3C(C)C)C4)cc2[nH]1	20.9 µM (active)	inactive	inactive								inactive		
COc1ccccc1OCC(O)COC(N)=O (stereo not given)	inactive	inactive	inactive		inactive	inactive	inactive		inactive	-1.45% (inactive)	inactive		
Clc1ccc(COC(Cn2ccnc2)c2ccc(Cl)cc2Cl)c(Cl)c1 (stereo not given)	11.8 µM (active)	inactive	inactive	inactive							10 µM (active)		17.8 µM (active)
O=C(O)c1nc(=O)[nH]c(=O)[nH]1	inactive	inactive	inactive		inactive	inactive	inactive	inactive	inactive	-18% (inactive)	inactive	inactive	
Cc1cnc(-c2cnc(NCCNc3ccc(C#N)cn3)nc2-c2ccc(Cl)cc2Cl)[nH]1	13 µM (active)	inactive	inactive							4.03% (inactive)	inactive		
Cc1cccc(-c2nn(C(=S)Nc3ccccc3)cc2-c2ccnc3ccccc23)n1	18.6 µM (active)	inactive	inactive	inactive		inactive	inactive				inactive		
C[C@@H]1CN(c2c(F)c(N)c3c(=O)c(C(=O)O)cn(C4CC4)c3c2F)C[C@H](C)N1	inactive	inactive	inactive							-1.88% (inactive)	inactive	inactive	
O=S(=O)(c1cccc2cnccc12)N1CCCNCC1	inactive	inactive	inactive			inactive	inactive		inactive		inactive		
CN1CCC(CNc2ccc3ncc(-c4cccc(OC(F)(F)F)c4)n3n2)CC1	41.1 nM (active) and 132 nM (active)	23.5 µM (active)	23.5 µM (active)	18.7 µM (active)			5.9 µM (active)	4.69 µM (active)	1.32 µM (active)		8.91 µM (active)		
O=C(O)CCCc1c[nH]c2ccccc12	inactive	inactive		inactive	inactive	inactive	inactive	inactive	inactive	1.46% (inactive)	inactive	inactive	
C[C@@H]1CN(Cc2ccc(F)cc2)[C@@H](C)CN1C(=O)c1cc2c(C(=O)C(=O)N(C)C)cn(C)c2cc1Cl	16.4 µM (active)	inactive	inactive		inactive	inactive	inactive				inactive	inactive	
CCC(C)N(C)C(=O)c1cc2ccccc2c(-c2ccccc2Cl)n1 (stereo not given)	18.6 µM (active)	inactive		inactive	inactive	inactive	inactive	inactive		-6.79% (inactive)		inactive	
CCS(=O)(=O)N1CC(CC#N)(n2cc(-c3ncnc4[nH]ccc34)cn2)C1	16.4 µM (active) and 10.5 µM (active)	inactive	inactive		inactive	inactive						inactive	
Clc1ccc(C(c2ccc(Cl)cc2)n2cc[n+](CC(OCc3ccc(Cl)cc3Cl)c3ccc(Cl)cc3Cl)c2)cc1 (stereo not given)	1.86 µM (active)	20.9 µM (active)	26.4 µM (active)	26.4 µM (active)		20.9 µM (active)	16.6 µM (active)	13.2 µM (active)	20.9 µM (active)		8.91 µM (active)		5.01 µM (active)
COc1cc(C(=O)NC2CCN(C)CC2)ccc1Nc1ncc2c(n1)N(C1CCCC1)CCC(=O)N2C(C)C	4.17 µM (active)	20.9 µM (active)		14.8 µM (active)	16.6 µM (active)	11.8 µM (active)					25.1 µM (active)	9.35 µM (active)	25.1 µM (active)
Clc1ccc2c(c1)C(N1CCNCC1)=Nc1ccccc1O2	13.3 µM (active) and inactive	inactive		inactive	inactive	inactive		inactive	inactive	-1.69% (inactive)		inactive	
